Experiment in all cases: PBM; 200 nM protein, PBS
What all share (details): dsDNA, one strand shown

In experiment [1] the target is NKX2-5 (Homo sapiens, UniProt P52952 125-210, R139K).
The target of experiment [2] is T1, NKX2-4 (Homo sapiens, UniProt Q9H2Z4 175-261, P217L).
T1 sequence: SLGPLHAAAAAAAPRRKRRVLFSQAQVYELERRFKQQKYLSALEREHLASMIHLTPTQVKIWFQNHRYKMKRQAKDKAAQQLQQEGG

In experiment [3] the target is T2, NKX2-4 (Homo sapiens, UniProt Q9H2Z4 175-261, T231S).
T2 sequence: T1 sequence with L43P, T57S

In experiment [4] the target is T3, NKX2-4 (Homo sapiens, UniProt Q9H2Z4 175-261).
T3 sequence: T1 sequence with L43P

For experiment [5], the target named is T4, NKX2-6 (Homo sapiens, UniProt A6NCS4 118-204, R150C).
T4 sequence: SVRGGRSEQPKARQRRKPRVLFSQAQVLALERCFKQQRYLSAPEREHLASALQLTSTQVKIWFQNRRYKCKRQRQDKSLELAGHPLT

Experiment [6] has as its target T5, NKX2-6 (Homo sapiens, UniProt A6NCS4 118-204).
T5 sequence: T4 sequence with C33R

Experiment [7] addresses T6, NKX2-4 (Homo sapiens, UniProt Q9H2Z4 175-261, R246Q).
T6 sequence: T1 sequence with L43P, R72Q

The target of experiment [8] is T7, NKX2-6 (Homo sapiens, UniProt A6NCS4 118-204, F151L).
T7 sequence: T4 sequence with C33R, F34L

Experiment [9] deals with NKX3-2 (Homo sapiens, UniProt P78367 192-278, P234S).
In experiment [10] the target is NKX2-5 (Homo sapiens, UniProt P52952 125-210).
Experiment [11] concerns the target NKX3-2 (Homo sapiens, UniProt P78367 192-278).
The target of experiment [12] is T8, VENTX (Homo sapiens, UniProt O95231 78-163, R121Q).
T8 sequence: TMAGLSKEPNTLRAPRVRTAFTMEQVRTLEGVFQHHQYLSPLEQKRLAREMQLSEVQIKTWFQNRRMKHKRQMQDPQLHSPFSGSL

The target of experiment [13] is T9, VENTX (Homo sapiens, UniProt O95231 78-163).
T9 sequence: T8 sequence with Q44R

In experiment [14] the target is T10, VENTX (Homo sapiens, UniProt O95231 78-163, Y115F).
T10 sequence: T8 sequence with Y38F, Q44R

The next experiment has as its target HOXB9 (Homo sapiens, UniProt P17482 171-250, R186Q).

Changes are numbered by the printed parent chain.

The values below come from publication PMC11006913.

Sequence of NKX2-5 (Homo sapiens, UniProt P52952 125-210, R139K) (P52952 125-210 R139K): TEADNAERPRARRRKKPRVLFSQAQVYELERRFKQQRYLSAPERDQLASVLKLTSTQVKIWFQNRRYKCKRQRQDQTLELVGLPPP
Sequence of NKX2-5 (Homo sapiens, UniProt P52952 125-210) (P52952 125-210): as the sequence (P52952 125-210 R139K) above, with K15R counted along it
Sequence of NKX3-2 (Homo sapiens, UniProt P78367 192-278, P234S) (P78367 192-278 P234S): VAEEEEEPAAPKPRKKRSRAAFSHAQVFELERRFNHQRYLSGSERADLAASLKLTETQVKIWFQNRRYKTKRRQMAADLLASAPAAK
Sequence of NKX3-2 (Homo sapiens, UniProt P78367 192-278) (P78367 192-278): as the sequence (P78367 192-278 P234S) above, with S43P counted along it
Sequence of HOXB9 (P17482 171-250 R186Q): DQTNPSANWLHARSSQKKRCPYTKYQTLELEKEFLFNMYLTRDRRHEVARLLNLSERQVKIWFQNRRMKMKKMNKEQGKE

As for CACTTATG, the binding signal with NKX2-5 [1] is 13 upbm affinity estimate (log intensity, higher = more binding, comparable within an allelic series); with NKX2-4 [2], 12.6 upbm affinity estimate (log intensity, higher = more binding, comparable within an allelic series); in the experiment with NKX2-4 [3], 13 upbm affinity estimate (log intensity, higher = more binding, comparable within an allelic series); with NKX2-4 [4] it was 12.5 upbm affinity estimate (log intensity, higher = more binding, comparable within an allelic series); with NKX2-6 [5] it was 12.2 upbm affinity estimate (log intensity, higher = more binding, comparable within an allelic series); in the experiment with NKX2-6 [6] it was 13.8 upbm affinity estimate (log intensity, higher = more binding, comparable within an allelic series). Further, the binding signal with NKX2-4 [7] was 13.1 upbm affinity estimate (log intensity, higher = more binding, comparable within an allelic series); in the experiment with NKX2-6 [8], 11.2 upbm affinity estimate (log intensity, higher = more binding, comparable within an allelic series); with NKX3-2 [9], 12.8 upbm affinity estimate (log intensity, higher = more binding, comparable within an allelic series); with NKX2-5 [10], 13 upbm affinity estimate (log intensity, higher = more binding, comparable within an allelic series); in the experiment with NKX3-2 [11], 12.9 upbm affinity estimate (log intensity, higher = more binding, comparable within an allelic series).

With CACTTGAA, the binding signal with NKX2-5 [1] was 13.2 upbm affinity estimate (log intensity, higher = more binding, comparable within an allelic series); with NKX2-4 [2], 12.8 upbm affinity estimate (log intensity, higher = more binding, comparable within an allelic series); with NKX2-4 [3] it was 13.3 upbm affinity estimate (log intensity, higher = more binding, comparable within an allelic series); with NKX2-4 [4], 12.7 upbm affinity estimate (log intensity, higher = more binding, comparable within an allelic series); in the experiment with NKX2-6 [5], 12.2 upbm affinity estimate (log intensity, higher = more binding, comparable within an allelic series); with NKX2-6 [6], 13.9 upbm affinity estimate (log intensity, higher = more binding, comparable within an allelic series). The binding signal with NKX2-4 [7] is 13.5 upbm affinity estimate (log intensity, higher = more binding, comparable within an allelic series); in the experiment with NKX2-6 [8], 11.4 upbm affinity estimate (log intensity, higher = more binding, comparable within an allelic series); in the experiment with NKX2-5 [10], 13.2 upbm affinity estimate (log intensity, higher = more binding, comparable within an allelic series).

For the sequence CCTGGGCC, the binding signal was 8.72 upbm affinity estimate (log intensity, higher = more binding, comparable within an allelic series) with NKX2-5 [1]; 7.97 upbm affinity estimate (log intensity, higher = more binding, comparable within an allelic series) with VENTX [12]; 8.01 upbm affinity estimate (log intensity, higher = more binding, comparable within an allelic series) in the experiment with VENTX [13]; 7.99 upbm affinity estimate (log intensity, higher = more binding, comparable within an allelic series) with VENTX [14]; 8.87 upbm affinity estimate (log intensity, higher = more binding, comparable within an allelic series) with NKX2-5 [10].

In the case of CCACTCGA, the binding signal with NKX2-5 [1] was 12.5 upbm affinity estimate (log intensity, higher = more binding, comparable within an allelic series); with NKX2-4 [2], 12.6 upbm affinity estimate (log intensity, higher = more binding, comparable within an allelic series); with NKX2-4 [3], 13.1 upbm affinity estimate (log intensity, higher = more binding, comparable within an allelic series); in the experiment with NKX2-4 [4] it was 12.4 upbm affinity estimate (log intensity, higher = more binding, comparable within an allelic series); with NKX2-6 [5] it was 11.6 upbm affinity estimate (log intensity, higher = more binding, comparable within an allelic series); with NKX2-4 [7], 13.1 upbm affinity estimate (log intensity, higher = more binding, comparable within an allelic series). For the same sequence, the binding signal with NKX2-5 [10] was 12.2 upbm affinity estimate (log intensity, higher = more binding, comparable within an allelic series).

For CCGACCTC, the binding signal with NKX2-5 [1] is 8.77 upbm affinity estimate (log intensity, higher = more binding, comparable within an allelic series); with VENTX [12] it was 7.98 upbm affinity estimate (log intensity, higher = more binding, comparable within an allelic series); with VENTX [13] it was 7.99 upbm affinity estimate (log intensity, higher = more binding, comparable within an allelic series); with VENTX [14], 8.1 upbm affinity estimate (log intensity, higher = more binding, comparable within an allelic series); in the experiment with NKX2-5 [10], 8.83 upbm affinity estimate (log intensity, higher = more binding, comparable within an allelic series).

On to CACTCAAG, for which the binding signal with NKX2-5 [1] was 12.5 upbm affinity estimate (log intensity, higher = more binding, comparable within an allelic series); with NKX2-4 [2] it was 12.5 upbm affinity estimate (log intensity, higher = more binding, comparable within an allelic series); in the experiment with NKX2-4 [3] it was 13 upbm affinity estimate (log intensity, higher = more binding, comparable within an allelic series); in the experiment with NKX2-4 [4], 12.4 upbm affinity estimate (log intensity, higher = more binding, comparable within an allelic series); with NKX2-6 [5], 11.6 upbm affinity estimate (log intensity, higher = more binding, comparable within an allelic series); with NKX2-6 [6], 13.5 upbm affinity estimate (log intensity, higher = more binding, comparable within an allelic series). The binding signal with NKX2-4 [7] is 13.1 upbm affinity estimate (log intensity, higher = more binding, comparable within an allelic series); with NKX2-6 [8], 10.5 upbm affinity estimate (log intensity, higher = more binding, comparable within an allelic series); with NKX2-5 [10], 12.3 upbm affinity estimate (log intensity, higher = more binding, comparable within an allelic series).

Regarding CGTGCACG, the binding signal is 8.84 upbm affinity estimate (log intensity, higher = more binding, comparable within an allelic series) in the experiment with NKX2-5 [1]; 8.57 upbm affinity estimate (log intensity, higher = more binding, comparable within an allelic series) with HOXB9; 8.84 upbm affinity estimate (log intensity, higher = more binding, comparable within an allelic series) with NKX2-5 [10].

With CTACTTGA, the binding signal with NKX2-5 [1] is 12.3 upbm affinity estimate (log intensity, higher = more binding, comparable within an allelic series); in the experiment with NKX2-4 [2], 12.6 upbm affinity estimate (log intensity, higher = more binding, comparable within an allelic series); with NKX2-4 [3] it was 13 upbm affinity estimate (log intensity, higher = more binding, comparable within an allelic series); with NKX2-4 [4], 12.4 upbm affinity estimate (log intensity, higher = more binding, comparable within an allelic series); in the experiment with NKX2-6 [5] it was 11.6 upbm affinity estimate (log intensity, higher = more binding, comparable within an allelic series); in the experiment with NKX2-6 [6], 13.3 upbm affinity estimate (log intensity, higher = more binding, comparable within an allelic series). In addition, the binding signal with NKX2-4 [7] is 13.1 upbm affinity estimate (log intensity, higher = more binding, comparable within an allelic series); with NKX2-6 [8], 10.5 upbm affinity estimate (log intensity, higher = more binding, comparable within an allelic series); with NKX2-5 [10], 12.3 upbm affinity estimate (log intensity, higher = more binding, comparable within an allelic series).
